24 molecules from PubChem BioAssay (Tox21) can be followed below.

Unmarked numbers belong to inactive results. Results filed as inconclusive are left out. Active and inactive are the calls of the source. Unless noted, the call rests on the fitted dose curve; in most records, active means well fitted curve in the direction sought with a large enough effect in the repeat runs; inconclusive means weak or mixed curves; inactive means no such curve, though single readings can be large; an effect the other way counts as inactive or inconclusive.

Assay [1] can be described thus: qHTS assay for small molecule agonists of the p53 signaling pathway (AID 651631; calls by dose curve; further: nearly all actives have a fitted effect of over 15% in size). Put shortly: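 Quantitative high-throughput format: 4,000 p53RE-bla HCT-116 cells/well, 5 h pre-incubation, 16 h compound exposure at 37 °C, 2 h room-temperature substrate step, fluorescence intensity measured.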
A short description of assay [2]: qHTS assay for small molecules that induce genotoxicity in human embryonic kidney cells expressing luciferase-tagged ATAD5 - cell viability (AID 651634; calls by dose curve; further: nearly all actives have a fitted effect of over 25% in size). Put shortly: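 Here HEK293T cells with the ATAD5 luciferase reporter are incubated with test compounds for 15.5 hr, and cytotoxicity is then gauged by measuring protease activity in live cells using fluorescence.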

Assay [3] in a line: qHTS assay for small molecule disruptors of the mitochondrial membrane potential - cell viability (AID 720634; calls by dose curve;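 further: human HepG2 liver cancer cells; series mostly up to about 83 µM; nearly all actives have a fitted effect of over 20% in size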). An outline of the steps:
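Viability of HepG2 cells is scored from ATP content by luminescence; cells are exposed to compound for 1 hr at 37 C and 5% CO2, then dosed with m-MPI dye before the CellTiter-Glo reagent.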
In general terms: In qHTS, concentration-response curves come from the screen itself.

Assay [4] can be described thus: qHTS assay for small molecule disruptors of the mitochondrial membrane potential (AID 720635). Further: potency means the concentration at half of the fitted maximal effect. Put shortly:
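HepG2 cells exposed to compound 1 hr at 37C, then Mito-MPS dye 30 min. Ratio read of aggregate (540/590 nm) versus monomer (490/535 nm) fluorescence.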

A short description of assay [5]: qHTS assay to test for compound auto fluorescence at 590 nm (red) in HepG2 cells (AID 720674). Put shortly:
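HepG2 cells, 2,000 per well in MEM with 10% FBS, attached overnight at 37 C, then got 23 nL compound or DMSO. After 1 hr at 37 C, 5% CO2, red fluorescence was read at 540/590 nm against Rose Bengal sodium as reference.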

Assay [6] is described as follows: qHTS assay to test for compound auto fluorescence at 535 nm (green) in HepG2 cells (AID 720675).
The nature of assay [7]: qHTS assay to test for compound auto fluorescence at 460 nm (blue) in HEK293 cells (AID 720678). An outline of the steps:
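HEK293 cells (2,000 per well, medium with 10% dialyzed FBS) attached for 4-5 hr at 37C, then received compound and stood overnight at 37C, 5% CO2. Blue fluorescence was read at Ex/Em 405/460 nm and expressed relative to triamterene.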

Assay [8] can be described thus: qHTS assay to test for compound auto fluorescence at 590 nm (red) in HEK293 cells (AID 720679). Put shortly:
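HEK293 cells (2,000/well, medium with 10% dialyzed FBS) attached for 4-5 hr at 37C, received 23 nL compound and were incubated overnight at 37C, 5% CO2. Red fluorescence was then read at 540/590nm Ex/Em, referenced to Rose Bengal sodium.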

Assay [9] in a line: qHTS assay for small molecules that induce genotoxicity in human embryonic kidney cells expressing luciferase-tagged ATAD5 (AID 651632). Further: nearly all actives have a fitted effect of over 15% in size. An outline of the steps: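 DMSO vehicle served as the control. HEK293T reporter cells, 16 hr at 37C, then 30 min Amplite at room temperature; ATAD5 induction is measured as luciferase activity.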
Assay [10] is described as follows: qHTS assay for small molecule agonists of the p53 signaling pathway - cell viability (AID 651633; calls by dose curve;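 further: p53RE-bla HCT reporter cells with a stable beta-lactamase p53 reporter; series mostly up to about 83 µM; nearly all actives have a fitted effect of over 30% in size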). An outline of the steps: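 p53RE-bla cells were treated with compound for 16 hours at 37 C. Cytotoxicity was then measured as CellTiter-Glo luminescence after 30 min at room temperature.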
On the % scale 0 is the no-effect control and ±100 the full control effect.

With `C=C(C)C(=O)OCCCCCCOC(=O)C(=C)C`, the molecule was classed as inactive in [1], in assay [3], in [5], in [6], in assay [7] and in assay [8]. Moreover, the Potency result in [2] and in [4] was “inactive” throughout.

On to `COC(/C=C(\C)CCC=C(C)C)OC`, for which the call in [9], in [10], in [3], in assay [5], in assay [6] and in [7] was inactive. Moreover, the molecule was called inactive in [8]. The Potency result in assay [2] and in [4] was “inactive” each time.

As to `CC(C)COC(=O)CCCCC(=O)OCC(C)C`, the result in assay [9], in assay [10], in [3], in [5], in assay [6] and in assay [7] was inactive. The outcome in [8] was inactive. Besides, in assay [2], the Potency result was “inactive”.

Turning to `Cc1ccccc1C`, the result in assay [9], in assay [10], in assay [3], in assay [5], in assay [6] and in assay [7] was inactive. The call in assay [8] was inactive. For the same molecule, the Potency entry in assay [2] and in assay [4] was “inactive” in each case.

Regarding `NCCc1ccn[nH]1`, the call in assay [9], in assay [10] and in [3] was inactive. The Potency entry in assay [2] and in assay [4] was “inactive” in each case. In addition, the fluorescence, relative to Rose Bengal in assay [5] was 0.0089% [at 18.6 µM]. Further, the fluorescence, % of fluorescein control in [6] is 0.0074% [at 18.6 µM]. In addition, the fluorescence, % of triamterene in assay [7] is -0.006% [at 18.6 µM]. Also, the fluorescence, % of fluorescent control in [8] was 0.131% [at 18.6 µM].

In the case of `CC(C)COC(=O)/C=C/c1ccccc1`, the call in assay [1], in assay [3], in [5], in assay [6], in assay [7] and in [8] was inactive. Also, the Potency result in assay [2] and in assay [4] was “inactive” each time.

Regarding `C[N+](C)(C)CC(O)CCl` (stereo not given), the molecule was classed as inactive in assay [1], in assay [5], in assay [6], in assay [7] and in assay [8]. The Potency result in [2] is “inactive”.

With `CCCCC(CC)COC(=O)c1ccccc1` (stereo not given), the molecule was classed as inactive in [9], in assay [10], in [5], in assay [6], in assay [7] and in [8]. Moreover, the Potency entry in assay [2] was “inactive”.

As to `CCC1Nc2cc(Cl)c(S(N)(=O)=O)cc2S(=O)(=O)N1` (stereo not given), the outcome in assay [9], in [10], in [3], in assay [5], in assay [6] and in [7] was inactive. Further, the molecule was classed as inactive in assay [8]. Further, the Potency entry in assay [2] was “inactive”.

Take `CCC(CO)CO`: the molecule was classed as inactive in assay [9], in [10], in assay [3], in assay [5], in [6] and in [7]. Further, the call in assay [8] was inactive. The Potency result in assay [2] is “inactive”.

Turning to `O=S1(=O)CCCC1`, the outcome in assay [9], in assay [10], in assay [5], in assay [6], in assay [7] and in assay [8] was inactive. The Potency entry in assay [2] is “inactive”.

For the molecule `CC(C)CCC(=O)CCC(C)C`, the outcome in assay [9], in [10], in assay [3], in assay [5], in assay [6] and in assay [7] was inactive. For the same molecule, the result in [8] was inactive. The Potency result in assay [2] was “inactive”.

`C[Si]1(C)N[Si](C)(C)N[Si](C)(C)N1`: the outcome in assay [9], in assay [10], in assay [3], in assay [5], in [6] and in [7] was inactive. The result in [8] was inactive. For the same molecule, the Potency entry in [2] is “inactive”. In addition, in [4], the Potency is 27.3 µM (active).

In the case of `CCCCCCCCCCCCOC(C)=O`, the molecule was called inactive in assay [9], in assay [10], in assay [3], in assay [5], in assay [6] and in assay [7]. The call in [8] was inactive. In addition, the Potency result in assay [4] was “inactive”.

`Cc1oc(=O)oc1CN1CCN(c2cc3c(cc2F)c(=O)c(C(=O)O)c2n3C(C)S2)CC1` (stereo not given): the molecule was called inactive in assay [9], in [10], in [3], in [5], in assay [6] and in assay [7]. In assay [8], the result was inactive. In [2], the Potency entry was “inactive”.

As to `CC(=O)OCC(=O)[C@@]1(O)[C@H](OC(C)=O)C[C@H]2[C@@H]3CCC4=CC(=O)C=C[C@]4(C)[C@@]3(F)[C@@H](O)C[C@@]21C`, the outcome in assay [9], in assay [10], in assay [3], in assay [5], in [6] and in assay [7] was inactive. The call in assay [8] was inactive. For the same molecule, the Potency entry in [2] is “inactive”.

Regarding `CC(C)CCCCCCOC(=O)C1CCCCC1C(=O)OCCCCCCC(C)C` (stereo not given), the molecule was classed as inactive in assay [9], in assay [10], in assay [3], in assay [5], in assay [6] and in assay [7]. Besides, the result in [8] was inactive. In assay [2], the Potency result is “inactive”.

`O=C1NC2NC(=O)NC2N1` (stereo not given): the result in [9], in assay [10], in assay [3], in assay [5], in assay [6] and in assay [7] was inactive. In assay [8], the result was inactive. Besides, the Potency entry in assay [2] and in assay [4] was “inactive” in each case.

As for `Cc1ccccc1N1CCN(CCc2nnc3n2CCCC3)CC1`, the molecule was called inactive in [9], in assay [10], in [3], in assay [5], in assay [6] and in assay [7]. Besides, the result in [8] was inactive.

With `O=C(/C=C/c1ccccc1)NCCO`, the result in [9], in assay [10], in assay [3], in assay [5], in assay [6] and in assay [7] was inactive. In addition, the outcome in [8] was inactive. For the same molecule, the Potency entry in assay [2] and in assay [4] was “inactive” each time.

Turning to `CC(C)COC(=O)COc1ccc(Cl)cc1Cl`, the call in [9], in [10], in [3], in assay [5], in assay [6] and in assay [7] was inactive. Moreover, the call in [8] was inactive. Also, the Potency entry in assay [2] and in assay [4] was “inactive” throughout.

On to `CCC(C)(CCC(C)C)C(=O)[O-].CCC(C)(CCC(C)C)C(=O)[O-].[Zn+2]` (stereo not given), for which the outcome in assay [9], in assay [10], in assay [3], in assay [5], in assay [6] and in assay [7] was inactive. In addition, the molecule was called inactive in [8]. In assay [2], the Potency result is “inactive”.

Consider `Cc1cccc(Nc2ccncc2S(=O)(=O)NC(=O)NC(C)C)c1`, for which the molecule was called inactive in [9], in assay [10] and in assay [3]. For the same molecule, the Potency result in assay [2] and in assay [4] was “inactive” in each case. The fluorescence, relative to Rose Bengal in assay [5] was -0.554% [at 18.6 µM]. The fluorescence, % of fluorescein control in [6] is 0.0113% [at 18.6 µM]. The fluorescence, % of triamterene in assay [7] was 0.173% [at 18.6 µM]. Also, the fluorescence, % of fluorescent control in assay [8] was 0.875% [at 18.6 µM].

As to `Cc1c(C(C)C)c(=O)n(-c2ccccc2)n1C`, the molecule was classed as inactive in assay [9], in [10], in assay [3], in [5], in [6] and in assay [7]. In addition, the call in assay [8] was inactive. In addition, in assay [2], the Potency result was “inactive”.
